Assay results reported in PubChem BioAssay.
Active and inactive are the calls of the source.

Tests used:
[1] = test system: PRMT1 (protein arginine N-methyltransferase 1); assay: PRMT1 binders on small-molecule microarrays, primary screen, biochemical, small-molecule microarray, 635 nm fluorescence (AID 1088); conditions: small-molecule microarray binding, higher = more signal;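 further: binding of Prmt1 protein to compounds spotted on small-molecule microarray slides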
[2] = yeast growth modulation, basal conditions, primary screen, YJM789 clinical isolate, OD600, 24 h (AID 1089);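 further: growth of clinical yeast isolate S. cerevisiae YJM 789 seeded 1000 cells per well; test concentration not given here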; conditions: S. cerevisiae YJM789 growth, higher = more signal, called active from +8 up or from −8 down
[3] = fission yeast growth modulation, primary screen, strain 972, OD600, 24 h, no modulator (AID 1090);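 further: basal condition with compound alone and no growth modifier present; test concentration not given here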; conditions: S. pombe 972 growth, higher = more signal, called active from +8 up or from −8 down
[4] = S. cerevisiae growth modulation with rapamycin, primary screen, strain BY4716, OD600, 96 h (AID 1091); conditions: higher = more signal, called active from +8 up or from −8 down; further: test concentration not given here
[5] = target: Torsin-1A-interacting protein 2 (Homo sapiens) (UniProt Q8NFQ8); assay: LULL1 binders on small-molecule microarray, primary screen, cell lysate, human LULL1 lysate, 635/667 nm fluorescence (AID 1092); conditions: hLULL1 lysate binding, 635 nm fluorescence, higher = more signal;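 further: probe is lysate of COS7 cells overexpressing human LULL1; score merges per-feature 667 nm fluorescence with signal-to-noise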
Torsin-1A-interacting protein 2 (Homo sapiens), sequence (Q8NFQ8 whole entry, looked up): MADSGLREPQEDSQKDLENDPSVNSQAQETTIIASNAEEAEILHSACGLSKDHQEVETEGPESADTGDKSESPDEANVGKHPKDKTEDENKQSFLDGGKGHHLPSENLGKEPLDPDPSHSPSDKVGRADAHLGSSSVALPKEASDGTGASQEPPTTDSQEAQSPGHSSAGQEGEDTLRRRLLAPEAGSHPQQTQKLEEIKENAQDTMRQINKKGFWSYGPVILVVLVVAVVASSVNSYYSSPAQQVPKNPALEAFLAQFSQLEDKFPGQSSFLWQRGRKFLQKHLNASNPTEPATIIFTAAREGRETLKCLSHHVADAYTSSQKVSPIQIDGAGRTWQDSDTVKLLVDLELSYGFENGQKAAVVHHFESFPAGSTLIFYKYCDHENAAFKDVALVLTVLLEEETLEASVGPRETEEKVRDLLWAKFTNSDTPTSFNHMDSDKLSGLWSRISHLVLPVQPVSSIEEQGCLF

[6] = E. coli growth modulation, two-sided OD650, primary screen, E. coli filamentation project, strain DRC41, 24 h (AID 1093); conditions: OD650, 24 h, higher = more signal, called active from +8 up or from −8 down;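 further: MC1000 strain lacking acrAB efflux and sulA so SOS filamentation is blocked; test concentration not given here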
[7] = small-molecule microarray binders of probe aLefty2, primary screen, biochemical, biotinylated probe, 635/667 nm fluorescence (AID 1094); conditions: higher = more signal;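 further: score merges spot fluorescence near 667 nm with spot signal-to-noise ratio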
[8] = test system: Noggin (protein binding on small-molecule microarray); assay: Noggin binders on small-molecule microarray, primary screen, biochemical, 635/667 nm fluorescence (AID 1095); conditions: 635 nm fluorescence, higher = more signal;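 further: score merges 667 nm feature fluorescence with signal to noise over triplicate slides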
[9] = target: Neurogenic locus notch homolog protein 3 (Homo sapiens) (UniProt Q9UM47); assay: NOTCH3 binders on small-molecule microarray, primary screen, biochemical, 635/667 nm fluorescence (AID 1096); conditions: NOTCH3 binding, 635 nm fluorescence, higher = more signal
Neurogenic locus notch homolog protein 3 (Homo sapiens), sequence (Q9UM47 whole entry, looked up): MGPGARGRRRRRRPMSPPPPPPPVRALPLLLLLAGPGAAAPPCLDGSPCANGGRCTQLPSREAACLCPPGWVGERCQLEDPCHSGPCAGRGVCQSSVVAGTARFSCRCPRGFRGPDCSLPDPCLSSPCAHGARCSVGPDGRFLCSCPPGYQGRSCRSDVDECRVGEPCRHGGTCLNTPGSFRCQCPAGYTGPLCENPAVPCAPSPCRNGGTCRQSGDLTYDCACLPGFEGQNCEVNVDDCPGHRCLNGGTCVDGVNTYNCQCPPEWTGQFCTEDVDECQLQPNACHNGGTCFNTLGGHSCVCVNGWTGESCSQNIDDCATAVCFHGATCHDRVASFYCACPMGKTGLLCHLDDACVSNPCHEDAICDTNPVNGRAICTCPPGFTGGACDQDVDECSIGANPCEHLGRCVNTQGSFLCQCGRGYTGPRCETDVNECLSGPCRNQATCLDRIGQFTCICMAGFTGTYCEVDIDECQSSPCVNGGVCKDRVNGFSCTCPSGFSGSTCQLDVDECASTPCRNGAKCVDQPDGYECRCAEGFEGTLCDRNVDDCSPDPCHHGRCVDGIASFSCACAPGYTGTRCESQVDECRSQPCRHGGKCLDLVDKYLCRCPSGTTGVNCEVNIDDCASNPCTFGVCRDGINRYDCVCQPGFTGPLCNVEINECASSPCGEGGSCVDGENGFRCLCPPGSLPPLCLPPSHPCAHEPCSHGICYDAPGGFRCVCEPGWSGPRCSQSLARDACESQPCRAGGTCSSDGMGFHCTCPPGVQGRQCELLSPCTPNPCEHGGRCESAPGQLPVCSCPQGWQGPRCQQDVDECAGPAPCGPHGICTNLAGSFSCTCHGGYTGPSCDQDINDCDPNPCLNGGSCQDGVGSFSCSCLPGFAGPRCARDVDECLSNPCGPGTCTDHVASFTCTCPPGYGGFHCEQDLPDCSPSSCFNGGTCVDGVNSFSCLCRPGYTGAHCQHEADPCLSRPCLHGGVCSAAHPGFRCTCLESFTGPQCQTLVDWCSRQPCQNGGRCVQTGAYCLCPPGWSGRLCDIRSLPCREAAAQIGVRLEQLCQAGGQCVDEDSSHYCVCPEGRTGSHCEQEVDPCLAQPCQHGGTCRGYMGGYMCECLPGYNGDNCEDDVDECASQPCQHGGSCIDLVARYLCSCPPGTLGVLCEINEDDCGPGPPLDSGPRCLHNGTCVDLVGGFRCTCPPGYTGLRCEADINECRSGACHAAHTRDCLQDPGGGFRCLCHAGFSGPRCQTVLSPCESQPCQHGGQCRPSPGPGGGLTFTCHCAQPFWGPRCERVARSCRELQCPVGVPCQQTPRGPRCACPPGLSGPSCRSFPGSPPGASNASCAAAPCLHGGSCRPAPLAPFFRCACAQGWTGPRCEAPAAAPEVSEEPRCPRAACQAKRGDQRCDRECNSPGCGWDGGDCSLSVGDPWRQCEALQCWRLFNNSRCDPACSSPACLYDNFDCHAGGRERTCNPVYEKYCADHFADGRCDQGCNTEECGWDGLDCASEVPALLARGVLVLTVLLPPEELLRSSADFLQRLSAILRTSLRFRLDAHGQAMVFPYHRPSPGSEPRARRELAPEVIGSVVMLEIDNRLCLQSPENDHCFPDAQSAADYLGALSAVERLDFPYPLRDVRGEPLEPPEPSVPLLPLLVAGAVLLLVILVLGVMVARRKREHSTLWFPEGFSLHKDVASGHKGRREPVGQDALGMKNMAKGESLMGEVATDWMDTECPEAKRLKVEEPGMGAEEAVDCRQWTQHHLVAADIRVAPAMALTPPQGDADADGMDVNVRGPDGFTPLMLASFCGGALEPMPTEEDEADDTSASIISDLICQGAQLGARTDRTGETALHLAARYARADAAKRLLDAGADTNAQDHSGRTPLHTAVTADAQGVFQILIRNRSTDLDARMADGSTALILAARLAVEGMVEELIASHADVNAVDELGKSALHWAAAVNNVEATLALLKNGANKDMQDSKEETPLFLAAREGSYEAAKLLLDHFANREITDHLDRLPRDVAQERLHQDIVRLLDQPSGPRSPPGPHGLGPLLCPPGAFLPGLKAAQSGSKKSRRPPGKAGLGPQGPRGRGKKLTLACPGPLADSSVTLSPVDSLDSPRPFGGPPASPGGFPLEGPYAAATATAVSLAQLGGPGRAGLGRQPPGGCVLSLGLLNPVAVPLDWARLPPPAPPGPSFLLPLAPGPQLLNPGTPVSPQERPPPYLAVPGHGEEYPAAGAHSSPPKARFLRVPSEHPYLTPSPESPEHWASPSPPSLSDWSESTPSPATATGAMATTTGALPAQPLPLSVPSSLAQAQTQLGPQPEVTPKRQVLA

[10] = small-molecule microarray binders of probe aEGFR, primary screen, biochemical, biotinylated probe, 635/667 nm fluorescence (AID 1097); conditions: higher = more signal;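 further: probe is a biotinylated anti-EGFR antibody binding compounds printed on slides; score combines fluorescence near 667 nm and signal to noise of each spot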
[11] = test system: Plasmodium falciparum Sir2 (PF13_0152, Sir2A); assay: pfSir2 binders on small-molecule microarrays, primary screen, biochemical, small-molecule microarray, 635 nm fluorescence (AID 1098); conditions: small-molecule microarray binding, fluorescence 635 nm; higher = more signal;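 further: score merges spot fluorescence intensity with its signal-to-noise ratio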
[12] = small-molecule microarray binders of probe aDKK1, primary screen, biochemical, biotinylated probe, 635/667 nm fluorescence (AID 1099); conditions: higher = more signal;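 further: score merges 667nm spot fluorescence with signal to noise across triplicate slides; reference of the scale not given here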
[13] = small-molecule microarray binders of probe aCHRDL2, primary screen, biochemical, biotinylated probe, 635/667 nm fluorescence (AID 1100); conditions: higher = more signal
[14] = splicing luciferase reporter signal modulators, primary screen, spliceosome inhibition project, cell-based, HEK293, splice +/- reporter (AID 1101); conditions: luminescence, 24 h, higher = more signal, called active from +8 up or from −8 down;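 further: HEK293 cells carrying a splicing-competent luciferase reporter gene; test concentration not given here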
[15] = target: Fibroblast growth factor 10 (Homo sapiens) (UniProt O15520); assay: FGF10 binders on small-molecule microarrays, primary screen, biochemical, small-molecule microarray, 635 nm fluorescence (AID 1102); conditions: FGF10 binding, fluorescence 635 nm, higher = more signal
Fibroblast growth factor 10 (Homo sapiens), sequence (O15520 whole entry, looked up): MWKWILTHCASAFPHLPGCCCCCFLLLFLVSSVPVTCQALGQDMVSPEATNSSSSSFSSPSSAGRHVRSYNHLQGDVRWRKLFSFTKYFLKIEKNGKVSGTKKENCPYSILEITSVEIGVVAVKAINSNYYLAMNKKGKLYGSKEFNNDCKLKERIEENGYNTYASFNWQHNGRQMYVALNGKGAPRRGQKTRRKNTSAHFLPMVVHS

[16] = test system: glycogen synthase kinase-3 (GSK3A per assay name; protocol says GSK3B); assay: GSK3 binders on small-molecule microarrays, primary screen, biochemical, small-molecule microarray, 635 nm fluorescence, GSK3A (AID 1103); conditions: small-molecule microarray binding, fluorescence 635 nm; higher = more signal; further: the record names both GSK3A and GSK3B
[17] = target: Epidermal growth factor receptor (Homo sapiens) (UniProt P00533); assay: EGFR binders on small-molecule microarrays, primary screen, biochemical, small-molecule microarray, 635 nm fluorescence (AID 1104); conditions: EGFR binding, higher = more signal;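 further: score merges 667 nm emission intensity with spot signal to noise over triplicate slides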
Epidermal growth factor receptor (Homo sapiens), sequence (P00533 whole entry, looked up): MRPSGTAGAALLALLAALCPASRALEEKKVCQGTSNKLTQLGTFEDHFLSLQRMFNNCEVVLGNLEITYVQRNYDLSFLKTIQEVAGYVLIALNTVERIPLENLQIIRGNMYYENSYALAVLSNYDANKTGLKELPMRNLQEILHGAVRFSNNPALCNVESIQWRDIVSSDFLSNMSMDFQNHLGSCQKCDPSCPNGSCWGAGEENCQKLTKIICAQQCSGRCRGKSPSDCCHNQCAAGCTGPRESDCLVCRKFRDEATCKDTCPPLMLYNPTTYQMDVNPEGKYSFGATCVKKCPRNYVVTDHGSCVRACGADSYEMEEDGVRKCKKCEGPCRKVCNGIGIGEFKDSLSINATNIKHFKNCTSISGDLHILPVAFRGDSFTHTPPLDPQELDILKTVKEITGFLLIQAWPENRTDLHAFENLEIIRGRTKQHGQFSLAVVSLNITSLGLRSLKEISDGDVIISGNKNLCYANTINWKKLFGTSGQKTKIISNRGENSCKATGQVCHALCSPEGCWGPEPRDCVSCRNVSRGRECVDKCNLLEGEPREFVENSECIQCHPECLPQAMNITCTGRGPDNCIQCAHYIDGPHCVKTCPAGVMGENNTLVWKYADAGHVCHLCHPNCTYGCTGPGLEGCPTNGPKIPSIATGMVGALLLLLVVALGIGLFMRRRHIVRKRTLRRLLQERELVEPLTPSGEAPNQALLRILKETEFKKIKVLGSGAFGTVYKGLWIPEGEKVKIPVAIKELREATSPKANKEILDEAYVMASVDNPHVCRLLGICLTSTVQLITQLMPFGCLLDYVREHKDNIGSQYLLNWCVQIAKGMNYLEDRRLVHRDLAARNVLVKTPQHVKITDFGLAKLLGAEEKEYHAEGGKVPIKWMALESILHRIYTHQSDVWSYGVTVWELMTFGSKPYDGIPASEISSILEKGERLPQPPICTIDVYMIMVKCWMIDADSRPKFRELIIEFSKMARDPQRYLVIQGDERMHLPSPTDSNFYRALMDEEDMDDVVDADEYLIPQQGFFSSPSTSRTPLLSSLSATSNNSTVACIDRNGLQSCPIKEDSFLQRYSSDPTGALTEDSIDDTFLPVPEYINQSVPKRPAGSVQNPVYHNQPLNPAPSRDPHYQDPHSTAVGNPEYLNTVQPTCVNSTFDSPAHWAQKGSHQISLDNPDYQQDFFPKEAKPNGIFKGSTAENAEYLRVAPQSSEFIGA

[18] = target: Follistatin-related protein 3 (Homo sapiens) (UniProt O95633); assay: FSTL3 binders on small-molecule microarrays, primary screen, biochemical, small-molecule microarray, 635 nm fluorescence (AID 1105); conditions: FSTL3 binding, higher = more signal;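 further: score merges emission near 667 nm and signal to noise per printed spot across three slides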
Follistatin-related protein 3 (Homo sapiens), sequence (O95633 whole entry, looked up): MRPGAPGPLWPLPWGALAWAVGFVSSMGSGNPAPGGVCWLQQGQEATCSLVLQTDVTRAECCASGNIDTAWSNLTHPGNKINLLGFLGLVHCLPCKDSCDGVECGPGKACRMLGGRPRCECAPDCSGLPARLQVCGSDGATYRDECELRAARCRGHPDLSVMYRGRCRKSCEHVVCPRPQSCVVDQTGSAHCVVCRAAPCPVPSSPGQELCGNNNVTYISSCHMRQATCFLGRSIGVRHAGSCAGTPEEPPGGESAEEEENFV

[19] = target: Dickkopf-related protein 1 (Homo sapiens) (UniProt O94907); assay: DKK1 binders on small-molecule microarrays, primary screen, biochemical, small-molecule microarray, 635 nm fluorescence scan (AID 1106); conditions: DKK1 binding, higher = more signal;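 further: score merges emission near 667 nm with signal to noise over three replicate slides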
Dickkopf-related protein 1 (Homo sapiens), sequence (O94907 whole entry, looked up): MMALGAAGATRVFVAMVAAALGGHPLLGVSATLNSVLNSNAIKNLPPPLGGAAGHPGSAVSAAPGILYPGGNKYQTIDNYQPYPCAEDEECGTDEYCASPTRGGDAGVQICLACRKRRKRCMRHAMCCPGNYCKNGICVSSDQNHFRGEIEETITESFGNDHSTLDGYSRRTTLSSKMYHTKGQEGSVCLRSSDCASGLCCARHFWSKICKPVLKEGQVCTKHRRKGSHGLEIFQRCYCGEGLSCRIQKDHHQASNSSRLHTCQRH

[20] = test system: Inhibin beta A chain (activin A); assay: INHBA (activin A) binders on microarrays, primary screen, biochemical, small-molecule microarray, 635 nm fluorescence scan (AID 1107); conditions: small-molecule microarray binding, higher = more signal;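 further: mouse activin A protein probed at 4.33 µg/mL on printed slides; score merges bound-protein fluorescence near 667 nm with spot signal-to-noise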

Structure (SMILES)	composite z-score [1]	z-score [2]	z-score [3]	z-score [4]	composite z-score [5]	z-score [6]	composite z-score [7]	composite z-score [8]	composite z-score [9]	composite z-score [10]	composite z-score [11]	composite z-score [12]	composite z-score [13]	z-score [14]	composite z-score [15]	composite z-score [16]	composite z-score [17]	composite z-score [18]	composite z-score [19]	composite z-score [20]
CCOC(=O)C[C@H]1[C@H](OC(=O)c2ccc(C(=O)c3ccccc3)cc2)[C@@H](NC(=O)CC(C)C)c2cc(OCCCO)ccc2N1C(=O)c1ccccc1	1.34	-0.327 (inactive)	-0.333 (inactive)	0.276 (inactive)	2.03	-0.747 (inactive)	0.0769	0.937	0.961	0.0807	0.449	-0.0013	-0.345	-0.958 (inactive)	0.515	0.972	0.141	1.17	0.95	0.158
COc1cc(NN2C(C(O)c3cc(OC)c(OC)c(OC)c3)C=CC3C(=O)N(C)C(=O)C32)cc(OC)c1OC (stereo not given)	0.986	-0.871 (inactive)	-0.724 (inactive)	-0.0522 (inactive)	3.37	-0.678 (inactive)	0.16	-0.112	1.06	0.08	1.03	0.171	0.318	0.255 (inactive)	0.691	0.984	0.347	0.34	-0.289	0.93
NCCCCCNC(=O)[C@H]1C[C@H]2C(=O)N3CCC[C@H]3C(=O)N2[C@H]1c1cccc(OCCO)c1	1.56	0.372 (inactive)	-1.53 (inactive)	0.674 (inactive)	3.15	0.0425 (inactive)	0.767	-0.321	0.0389	0.102	0.685	0.583	1.1	0.125 (inactive)	0.68	0.703	-0.525	-0.515	-0.331	0.896
CCOC(=O)C=Cc1cccc(C)c1O	0.23	-19.8 (active)	-11.5 (active)	-2.54 (inactive)	0.236	0.666 (inactive)	-0.166	-0.452	-0.0138	-0.099	0.995	-0.123	-0.0819	-1.41 (inactive)	-0.119	-0.414	0.069	-0.101	-0.199	0.39
CCOC(=O)C[C@H]1[C@H](OC(=O)Cc2ccc3c(c2)OCO3)[C@@H](NC(=O)c2ccc3ccccc3n2)c2cc(OCCCO)ccc2N1C(=O)c1ccccc1	0.299	0.131 (inactive)	-0.931 (inactive)	0.336 (inactive)	0.604	0.887 (inactive)	0.0209	0.257	0.363	-0.0039	0.153	0.0565	-0.33	-0.149 (inactive)	0.445	0.0897	0.0654	0.73	0.283	0.696
COc1ccccc1CN1C(=O)c2ccccc2[C@](Cc2ccccc2I)(C(=O)O)[C@@H]1c1ccc(CO)cc1	1.51	0.443 (inactive)	0.812 (inactive)	-0.0193 (inactive)	2.45	1.28 (inactive)	-0.0031	0.653	1	0.554	1.19	0.552	0.485	-0.498 (inactive)	1.2	0.941	0.719	0.993	0.441	0.933
CC1CC/C=C\[C@H]2OC34C=CCN(C(C)(C)C)C(=O)[C@H]3N(CCCCCO)C(=O)[C@@H]4C2C(=O)O1 (stereo not given in full)	-0.187	-0.0244 (inactive)	0.531 (inactive)	-0.615 (inactive)	-0.0626	-0.129 (inactive)	-0.261	-0.673	-0.284	-0.262	0.261	-0.27	0.2	-0.0565 (inactive)	-0.899	-0.696	-1.08	-0.852	-1.16	0.0607
O=C(c1ccccc1)N1C(=O)[C@]2(Cc3ccccc31)N=C(c1ccc(OCCCO)cc1)O[C@@H]2c1ccccc1	1.54	0.525 (inactive)	0.171 (inactive)	3.7 (inactive)	3.25	0.0249 (inactive)	-0.0059	1.12	1.07	-0.157	1.2	-0.0088	0.339	-0.936 (inactive)	1.42	1.31	0.0998	0.554	0.405	0.0538
CO[C@H]1O[C@H](CO)[C@@H](OC(=O)Nc2ccc(Br)cc2)[C@@H]2OC(=O)[C@@H](Cc3ccccc3)C/C=C/C[C@H](Cc3ccccc3)C(=O)O[C@@H]12	1.44	1.1 (inactive)	-0.295 (inactive)	3.58 (inactive)	2.01	1.03 (inactive)	0.0378	0.202	0.464	-0.0668	0.939	-0.139	0.265	-0.913 (inactive)	0.767	0.602	-0.265	-0.0749	-0.0375	0.517
C=CCN1C(=O)[C@]2(CCS(=O)(=O)c3ccccc3)N=C(c3ccc(OCCCO)cc3)O[C@@H]2c2ccccc21	1.54	-0.523 (inactive)	-1.16 (inactive)	2.46 (inactive)	3.65	0.624 (inactive)	0.0416	1.49	1.1	0.0574	1.38	-0.317	0.7	-1.81 (inactive)	0.732	1.29	0.387	1.43	0.466	1.18
